Measured values reported in PubChem BioAssay (NCI).
About 79,000 compounds went through this panel and 15% of them were active in at least one assay; those are over-represented in the sample as a whole. Calls of active or inactive are those of the source. Rule as the data show it: active = growth inhibition above about 70%; inactive = the rest.

Legend:
[1] = NCI Yeast Anticancer Drug Screen. Data for the rad52 strain (AID 147);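 also: 0% = growth of vehicle-treated control cultures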; conditions: S. cerevisiae rad52 mutant growth inhibition, active compounds read high
How it was run: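 Yeast strain carrying a DNA damage repair alteration was exposed to test compounds. Growth inhibition was measured relative to vehicle-treated controls.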

[2] = NCI Yeast Anticancer Drug Screen. Data for the wt1 strain (AID 149);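 also: 0% = growth of vehicle-treated wt1 cultures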; conditions: S. cerevisiae wt1 strain (SPY 50644) growth inhibition, active compounds read high
How it was run: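 wt1 strain grown with compound or vehicle; inhibition taken from the growth difference.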

[3] = NCI Yeast Anticancer Drug Screen. Data for the rad50EPP+ strain (AID 151);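 also: 0% = growth of vehicle-treated control cultures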; conditions: S. cerevisiae rad50 mutant strain, active compounds read high
How it was run: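 Yeast strain carrying rad50 alteration (rad50EPP+) exposed to compounds; growth inhibition measured relative to vehicle-treated controls.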

[4] = NCI Yeast Anticancer Drug Screen. Data for the mgt1 strain (AID 153); conditions: S. cerevisiae mgt1 mutant growth inhibition, active compounds read high
How it was run: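 Yeast mgt1 strain (DNA repair/cell-cycle alteration panel) exposed to compounds; growth inhibition measured relative to vehicle-treated controls.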

[5] = NCI Yeast Anticancer Drug Screen. Data for the rad50 strain (AID 155);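 also: 0% = growth of vehicle-only cultures of the same strain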; conditions: S. cerevisiae rad50 strain growth inhibition, active compounds read high
How it was run: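 DNA repair mutant yeast, compound exposure, growth read-out; inhibition is taken relative to vehicle.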

[6] = NCI Yeast Anticancer Drug Screen. Data for the mec2-1 strain (AID 157); conditions: S. cerevisiae mec2-1 strain, active compounds read high
How it was run: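 mec2-1 yeast strain, carrying an alteration in DNA damage repair or cell cycle control, was exposed to compounds; growth inhibition was measured relative to vehicle-treated controls.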

[7] = NCI Yeast Anticancer Drug Screen. Data for the rad14 strain (AID 159);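 also: 0% = growth of vehicle-treated control cultures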; conditions: S. cerevisiae rad14 strain growth inhibition, active compounds read high
How it was run: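 DNA repair-defective yeast, compound-exposed; % growth inhibition derived by comparison with vehicle-treated controls.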

[8] = NCI Yeast Anticancer Drug Screen. Data for the sgs1 mgt1 strain (AID 161);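 also: 0% = growth of cultures given vehicle only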; conditions: S. cerevisiae sgs1 mgt1 strain, active compounds read high
How it was run: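 Yeast cells carrying a defined DNA-repair defect were exposed to test compounds. Growth inhibition was measured relative to vehicle-treated controls.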

[9] = NCI Yeast Anticancer Drug Screen. Data for the cln2 rad14 strain (AID 165);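 also: 0% = growth equal to vehicle treated cultures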; conditions: S. cerevisiae cln2 rad14 strain, active compounds read high
How it was run: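 Yeast carrying cln2 and rad14 alterations (cell cycle control and DNA damage repair) were exposed to compounds. Growth inhibition was measured against vehicle-treated controls.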

[10] = NCI Yeast Anticancer Drug Screen. Data for the bub3 strain (AID 167); conditions: S. cerevisiae bub3 mutant strain, active compounds read high
How it was run: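 In this screen, a yeast mutant lacking normal mitotic checkpoint function is challenged with compound. Relative growth versus vehicle gives the inhibition value.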

[11] = NCI Yeast Anticancer Drug Screen. Data for the wt2 strain (AID 169);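 also: 0% = growth of vehicle-treated yeast cultures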; conditions: S. cerevisiae wt2 strain growth inhibition, active compounds read high
How it was run: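 Yeast cells were exposed to test compounds, and growth inhibition was measured relative to vehicle-treated controls.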

[12] = NCI Yeast Anticancer Drug Screen. Data for the mlh1 strain (AID 171);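 also: 0% = growth of vehicle-treated control cultures of the same strain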; conditions: S. cerevisiae mlh1 strain growth inhibition, active compounds read high
How it was run: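 Yeast carrying a defined genetic alteration in DNA damage repair or cell cycle control were exposed to test compounds. Growth inhibition was measured relative to vehicle-treated controls.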

[13] = NCI Yeast Anticancer Drug Screen. Data for the sgs1 strain (AID 173);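 also: 0% = growth of vehicle-only control cultures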; conditions: S. cerevisiae sgs1 mutant, active compounds read high
How it was run: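 Yeast mutant strains carrying defined defects in DNA damage repair or cell cycle control were exposed to test compounds. Growth inhibition was scored against vehicle-treated controls.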

[14] = NCI Yeast Anticancer Drug Screen. Data for the mlh1 rad18 strain (AID 175); conditions: S. cerevisiae mlh1 rad18 strain growth inhibition, active compounds read high
How it was run: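 Growth inhibition of the yeast strain was measured after compound exposure and expressed relative to vehicle-treated controls. The strain carries defined defects in DNA damage repair.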

[15] = NCI Yeast Anticancer Drug Screen. Data for the rad18 strain (AID 177); conditions: S. cerevisiae rad18 mutant growth inhibition, active compounds read high
How it was run: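 Yeast carrying a defined DNA damage repair alteration were exposed to compounds. Growth inhibition was expressed relative to vehicle-treated controls.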

[16] = at 5.0 µM (retest, dose inferred, filed as 0.5)
[17] = at 50.0 µM (retest, dose inferred, filed as 5.0)

Measured: growth inhibition

Cc1ccc(NC(=O)CCC(=O)C(C)C(=O)c2ccccc2)c(C)c1 (stereo unspecified)
inactive: [1]; at 1.2 µM 1% | [1]; at 3.7 µM 1% | [1]; at 11.0 µM 3% | [1]; at 33.0 µM 1% | [1]; at 100.0 µM -1% | [2]; at 1.2 µM -1% | [2]; at 3.7 µM -1% | [2]; at 11.0 µM -1% | [2]; at 33.0 µM -1% | [2]; at 100.0 µM -3% | [3]; at 1.2 µM -2% | [3]; at 3.7 µM 0% | [3]; at 11.0 µM 1% | [3]; at 33.0 µM 0% | [3]; at 100.0 µM 5% | [4]; at 1.2 µM 0% | [4]; at 3.7 µM 5% | [4]; at 11.0 µM 1% | [4]; at 33.0 µM 0% | [4]; at 100.0 µM -5% | [5]; at 1.2 µM 1% | [5]; at 3.7 µM -6% | [5]; at 11.0 µM 3% | [5]; at 33.0 µM 3% | [5]; at 50.0 µM -41.7% | [5]; at 100.0 µM -1% | [6]; at 1.2 µM -3% | [6]; at 3.7 µM -5% | [6]; [16] 12% | [6]; at 11.0 µM 1% | [6]; at 33.0 µM -2% | [6]; [17] 39% | [6]; at 50.0 µM -1.6% | [6]; at 100.0 µM -3% | [7]; at 1.2 µM 0% | [7]; at 3.7 µM 2% | [7]; at 11.0 µM 1% | [7]; at 33.0 µM 2% | [7]; at 100.0 µM 2% | [8]; [16] 5% | [8]; [17] 9% | [8]; at 50.0 µM 11.1% | [9]; [16] -3% | [9]; [17] 11% | [9]; at 50.0 µM -12.9% | [10]; at 1.2 µM -1% | [10]; at 3.7 µM -2% | [10]; [16] -15% | [10]; at 11.0 µM -2% | [10]; at 33.0 µM -5% | [10]; [17] -10% | [10]; at 50.0 µM 0.65% | [10]; at 100.0 µM -5% | [11]; at 1.2 µM -2% | [11]; at 3.7 µM -1% | [11]; at 11.0 µM -1% | [11]; at 33.0 µM -2% | [11]; at 100.0 µM -4% | [12]; at 1.2 µM -2% | [12]; at 3.7 µM -1% | [12]; at 11.0 µM -1% | [12]; at 33.0 µM -1% | [12]; at 100.0 µM 0% | [13]; at 1.2 µM 0% | [13]; at 3.7 µM -1% | [13]; at 11.0 µM -3% | [13]; at 33.0 µM -1% | [13]; at 100.0 µM -1% | [14]; [16] 6% | [14]; [17] 3% | [14]; at 50.0 µM 6.15% | [15]; at 1.2 µM -1% | [15]; at 3.7 µM -1% | [15]; at 11.0 µM -1% | [15]; at 33.0 µM -3% | [15]; at 100.0 µM -1%
active: [5]; [16] 91% | [5]; [17] 92%

Nc1cc2ccccc2cc1N
active: [3]; at 100.0 µM 76% | [5]; at 50.0 µM 89.3% | [6]; at 50.0 µM 91.5% | [8]; at 50.0 µM 88.7% | [9]; [17] 70% | [9]; at 50.0 µM 90.1% | [10]; [17] 95% | [10]; at 50.0 µM 90.5% | [14]; at 50.0 µM 90.8%
inactive: [1]; at 1.2 µM -47% | [1]; at 3.7 µM -35% | [1]; at 11.0 µM -41% | [1]; at 33.0 µM -39% | [1]; at 100.0 µM 25% | [2]; at 1.2 µM -28% | [2]; at 3.7 µM -14% | [2]; at 11.0 µM -17% | [2]; at 33.0 µM 3% | [2]; at 100.0 µM 20% | [3]; at 1.2 µM -37% | [3]; at 3.7 µM -13% | [3]; at 11.0 µM 40% | [3]; at 33.0 µM 59% | [4]; at 1.2 µM -30% | [4]; at 3.7 µM -42% | [4]; at 11.0 µM -33% | [4]; at 33.0 µM -23% | [4]; at 100.0 µM -18% | [5]; at 1.2 µM -33% | [5]; at 3.7 µM -23% | [5]; [16] 14% | [5]; at 11.0 µM -26% | [5]; at 33.0 µM 12% | [5]; [17] 17% | [5]; at 100.0 µM 63% | [6]; at 1.2 µM -41% | [6]; at 3.7 µM -45% | [6]; [16] 4% | [6]; at 11.0 µM -46% | [6]; at 33.0 µM -35% | [6]; [17] 15% | [6]; at 100.0 µM -15% | [7]; at 1.2 µM -15% | [7]; at 3.7 µM -17% | [7]; at 11.0 µM -13% | [7]; at 33.0 µM -16% | [7]; at 100.0 µM 6% | [8]; [16] 19% | [8]; [17] 26% | [9]; [16] 21% | [10]; at 1.2 µM -35% | [10]; at 3.7 µM -36% | [10]; [16] 25% | [10]; at 11.0 µM -30% | [10]; at 33.0 µM -38% | [10]; at 100.0 µM 24% | [11]; at 1.2 µM -18% | [11]; at 3.7 µM -18% | [11]; at 11.0 µM -25% | [11]; at 33.0 µM -34% | [11]; at 100.0 µM -28% | [12]; at 1.2 µM -22% | [12]; at 3.7 µM -22% | [12]; at 11.0 µM -18% | [12]; at 33.0 µM -11% | [12]; at 100.0 µM 16% | [13]; at 1.2 µM 13% | [13]; at 3.7 µM 20% | [13]; at 11.0 µM 16% | [13]; at 33.0 µM 33% | [13]; at 100.0 µM 63% | [14]; [16] 6% | [14]; [17] 40% | [15]; at 1.2 µM -22% | [15]; at 3.7 µM -26% | [15]; at 11.0 µM -16% | [15]; at 33.0 µM -1% | [15]; at 100.0 µM 46%

COc1ccc(C(C)c2cc3c(cc2OCC(C)=O)OCO3)cc1 (stereo unspecified)
inactive: [1]; at 1.2 µM -3% | [1]; at 3.7 µM 0% | [1]; at 11.0 µM 1% | [1]; at 33.0 µM -1% | [2]; at 1.2 µM -2% | [2]; at 3.7 µM -3% | [2]; at 11.0 µM -5% | [2]; at 33.0 µM -8% | [2]; at 100.0 µM 49% | [3]; at 1.2 µM -3% | [3]; at 3.7 µM 1% | [3]; at 11.0 µM 3% | [3]; at 33.0 µM 12% | [3]; at 100.0 µM 11% | [4]; at 1.2 µM -3% | [4]; at 3.7 µM -2% | [4]; at 11.0 µM -4% | [4]; at 33.0 µM -7% | [4]; at 100.0 µM 42% | [5]; at 1.2 µM 2% | [5]; at 3.7 µM 45% | [5]; [16] 1% | [5]; at 11.0 µM 26% | [5]; at 33.0 µM 9% | [5]; [17] 14% | [5]; at 50.0 µM -11.3% | [6]; at 1.2 µM -3% | [6]; at 3.7 µM -1%
active: [1]; at 100.0 µM 73% | [5]; at 100.0 µM 84%
